# D3 ag = D3 dopamine receptor (human) agonism; P35462; D3R DiscoveRx beta-arrestin cells, luminescence, 90 min; max activation, %; hit rate 0.58% among 410,000; AID 652048; in the data active = max activation above about 30%; also: 0% is about no effect
# Target sequence (P35462 whole entry, looked up): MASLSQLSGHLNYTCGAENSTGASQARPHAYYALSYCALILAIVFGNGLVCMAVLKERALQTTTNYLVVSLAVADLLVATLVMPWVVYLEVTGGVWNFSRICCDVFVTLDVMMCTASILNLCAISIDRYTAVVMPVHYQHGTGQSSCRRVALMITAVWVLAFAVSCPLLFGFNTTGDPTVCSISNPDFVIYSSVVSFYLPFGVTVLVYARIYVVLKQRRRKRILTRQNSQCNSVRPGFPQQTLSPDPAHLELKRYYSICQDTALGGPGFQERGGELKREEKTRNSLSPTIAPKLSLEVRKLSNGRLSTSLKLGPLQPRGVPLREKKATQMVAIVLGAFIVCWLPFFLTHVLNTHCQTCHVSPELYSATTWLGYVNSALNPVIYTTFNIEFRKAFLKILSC
#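 Cells at 1500/well, incubated overnight, then treated with pinned compounds (dopamine as control) for 90 min at 37 degrees C. DiscoveRx reagent added for 30 - 60 minutes at room temperature; luminescence read.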
# ClpP mod = qHTS Assay for Activators of ClpP; Potency, µM (top dose mostly 57.5 µM), without a hit: at the top dose activity change, negative = active; AID 651965, 2013; hit rate 1.9% among 340,000; purified B. subtilis ClpP, FRET peptide cleavage, 20 min; ATP-dependent Clp protease proteolytic subunit (Bacillus subtilis (strain 168)), P80244; active = well fitted falling curve with a large enough effect; inconclusive = small, poorly fitted or top-dose-only effect; inactive = no such curve, though single readings can be large or run the other way; also: potency is read from the fitted curve at half-maximal effect; the source files actives as falling curves though it sought activators and does not explain the sign; nearly all actives have a fitted effect of over 65% in size
# Target sequence (P80244 whole entry, looked up): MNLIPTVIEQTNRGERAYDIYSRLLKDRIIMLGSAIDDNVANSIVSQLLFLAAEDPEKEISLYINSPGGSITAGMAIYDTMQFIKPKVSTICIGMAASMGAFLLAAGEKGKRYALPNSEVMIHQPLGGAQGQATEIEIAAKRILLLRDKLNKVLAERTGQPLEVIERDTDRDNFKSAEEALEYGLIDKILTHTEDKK
#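 FRET quenching reversal measured ClpP activation: 10 microg/mL B. subtilis ClpP at pH 8 with the FRET-FV decapeptide, read at 430 nm after 320 nm excitation. The 20-min minus 0-min signal was scaled between DMSO/no-enzyme wells and ADEP (5.8 microM final).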
# HEK293 tox = cytotoxic in the GLP-1 receptor inverse agonist counter-screen; HEK293 cAMP-luciferase reporter cells, luminescence, 24 h; Potency, µM (top dose mostly 38.3 µM), without a hit: at the highest dose activity change, negative = inhibition, actives largely listed as inhibitors; hit rate 0.13% among 410,000;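 also: loss of luciferase light is scored as toxicity; potency is read from the fitted curve at half-maximal effect; % is scaled to controls: 0 for no effect and ±100 for the full control effect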
#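 A 23 nL compound transfer followed 12 hours of cell culture at 37 deg C; exposure then lasted 24 hr. Luciferase assay detection reagent was dispensed and plates read for luminescence after a 12 min room-temperature wait.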
# DRD3 antagonist = blocks the human D3 dopamine receptor; P35462; AID 652054; max response, negative = inhibition, %; hit rate 2.5% among 360,000; D3R cells, DiscoveRx beta-arrestin luminescence, antagonist mode; stronger effect = lower value; in the data active = max response below about -50%; inconclusive = no clear call, values can overlap the other calls; also: % is scaled to controls: 0 for no effect and ±100 for the full control effect
#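 Cells plated overnight at 1500 cells/well, then exposed to library compounds with dopamine controls for 90 minutes at 37 degrees C. DiscoveRx reagent added for 30–60 minutes at room temperature; luminescence read, quantitative HTS format.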
# GLP-1R inv ag = acts as inverse agonist at human GLP-1 receptor; AID 624417; hit rate 1.6% among 410,000; HEK293 GLP-1R CRE-luciferase, luminescence, 24 h; GLP-1R form is constitutively active; P43220; Potency, µM (titrated, usually from 38.3 µM), for the others: top-dose activity change, negative = inhibition, most hits filed as inhibitors; also: potency is read from the fitted curve at half-maximal effect; % is scaled to controls: 0 for no effect and ±100 for the full control effect; nearly all actives have a fitted effect of over 55% in size
#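 Inverse agonism was detected as reduced cAMP-driven luciferase luminescence after 24 h compound treatment. The cells were HEK293 clones expressing constitutively active human GLP-1R with the reporter. Reporter-only and GPR119 cell lines served as counterscreen controls.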
# GLP-1R agonist = agonists of human GLP-1 receptor; P43220; HEK293 GLP-1R CRE-luciferase, luminescence, 4-6 h; cells express a hypersensitive GLP-1R form; Potency, µM (doses to about 45.6 µM), inactives show at the highest dose activation, most hits filed as activators; hit rate 0.007% among 380,000; AID 624172; also: potency is read from the fitted curve at half-maximal effect; % of control where 0% means no effect
# An asterisk follows results filed as active; ? = inconclusive; nt = not tested or not shown; [ ] = dose if it differs, or a comment. The list is not random: actives were taken first. Their share in the collection is about 5.7%. Unless noted, calls follow the shape of the dose curve; as a rule, active = well fitted curve in the direction sought with a large enough effect; inconclusive = small, poorly fitted or top-dose-only effect, or another doubt; inactive = no such curve, though single readings can be large; an effect the other way counts as inactive or inconclusive.
SMILES,D3 ag,ClpP mod,HEK293 tox,DRD3 antagonist,GLP-1R inv ag,GLP-1R agonist
O=C(NCCN1CCC(n2c(=O)[nH]c3ccccc32)CC1)c1ccc(OC(F)(F)F)cc1,-12,1%,7%,-86*,?,-1%
C/C(CC(=O)Nc1cccc2c1CCCC2)=N\NC(=O)c1ccccc1N,2,28µM*,-8%,-23,0%,-8%
CCc1cccc(OCCCCN(CC)CC)c1,-25,0%,1%,-73*,?,0%
COc1ccc(CCC(=O)NCCc2csc(-c3ccc(F)cc3)n2)cc1,10,-4%,11%,nt,?,nt
COc1cc(/C=N/N=C(N)N)ccc1OCc1ccc(Cl)cc1,0,1%,-28%,5,?,-7%
Cc1ccc(Nc2nc(-c3cccs3)cs2)nc1,3,-6%,-22%,-8,3.5µM*,-5%
Cc1ccccc1-c1nc2c(=O)n(C)c(=O)nc-2n(C)n1,nt,-1%,nt,nt,nt,nt
O=S(=O)(c1ccc(Cl)cc1)c1snnc1-c1ccccc1,-10,-1%,?,-64*,?,-23%
Cc1nn2c(Nc3ccc(F)cc3)c3c(nc2c1-c1ccccc1)CCC3,3,14%,-9%,-1,-7%,0%
CN1CCN(c2nc(-c3ccc(C(C)(C)C)cc3)nc3ccccc23)CC1,-20,-3%,7%,-11,8.9µM*,-1%
CN(CCO)c1cc(Sc2nc3ccccc3s2)c2nonc2c1[N+](=O)[O-],-37,-4%,?,-84*,?,-16%
C[C@H]1NC(=O)[C@]2(C)[C@@H](c3ccccc3)[C@H]3COc4ccccc4[C@@H]3N2C1=O,9,-7%,-1%,4,7%,9%
O=C(COc1ccccc1Cl)Nc1nc(-c2ccc(F)cc2)ns1,3,-1%,1%,nt,-1%,nt
COc1ccc(C2C=C(c3ccc(Cl)cc3)Nc3nc(-c4ccc(Cl)cc4)nn32)cc1 (configuration not stated),-9,2%,73%,nt,?,nt
COc1ccc(Nc2nc(NCc3ccco3)nc(N/N=C/c3ccccc3F)n2)cc1,-7,-12%,13%,-54*,-22%,-4%
COc1cc(C(=O)N2CCC(C(=O)Nc3cccc(C(C)=O)c3)CC2)cc(OC)c1OC,0,1%,-13%,-53*,-4%,16%
Cc1[nH]nc2c1-c1nc3ccccc3nc1C(C)(C)C2,4,14µM*,4%,14,2%,10%
O=[N+]([O-])c1cc(C=Nc2ccc3ccccc3c2)ccc1Br,3,28µM*,1%,6,-6%,1%
COc1ccc(C(CCN2CCCC2)c2c(OC)cc(OC)c3c(-c4ccccc4)cc(=O)oc23)cc1 (configuration not stated),-16,-3%,-14%,12,9%,?
CC(=O)c1cc(C#N)c(Oc2ccccc2)nc1C,-6,2%,-1%,0,-1%,2%
CC(Oc1ccc(F)cc1)C(=O)Nc1nc(-c2ccc(F)cc2)ns1 (configuration not stated),-9,-1%,-15%,nt,?,nt
FC(F)(F)c1cc(-c2ccco2)nc(NCCc2ccccc2)n1,2,32µM*,-1%,-12,?,2%
O=C(Oc1cccc2cccnc12)c1cccc([N+](=O)[O-])c1,-21,nt,?,?,?,0%
Cc1cccc(-n2ncc3c(N4CCCCCC4)ncnc32)c1,4,-3%,1%,nt,-14%,nt
CCc1ccc2[nH]c(=O)c(C(c3nnnn3CC3CCCO3)N3CCCc4ccccc43)cc2c1 (configuration not stated),38*,0%,1%,8,-3%,-6%
SMILES,D3 ag,ClpP mod,HEK293 tox,DRD3 antagonist,GLP-1R inv ag,GLP-1R agonist
c1ccc(-c2nn3c(Cn4nnc5ccccc54)nnc3s2)nc1,-5,-2%,2%,-9,0%,12%
O=C(COc1cccc(OC(F)F)c1)Nc1ccc(SC(F)F)cc1,-6,-4%,3%,-27,10µM*,9%
CCN1CCN(CC(=O)c2cc(Cl)ccc2Cl)CC1,3,0%,-7%,9,20%,-3%
CCCCCCN1CCN(C2CN(Cc3cn(Cc4ccccc4)nn3)S(=O)(=O)C2)CC1 (configuration not stated),-10,-6%,-2%,-51*,-13%,-3%
Cc1ccccc1Cn1nnc2c(=O)[nH]c(C3CCN(C(=O)c4ccccc4)CC3)nc21,-23,0%,-17%,nt,25%,nt
O=C(C[N+]1(CCO)CCOCC1)c1ccc2ccccc2c1,nt,-1%,nt,nt,nt,nt
CC1CN(CCCCOc2ccc(F)cc2)CC(C)O1 (configuration not stated),-18,nt,12%,-50*,-5%,6%
O=C(NCCN1CCNC1=O)c1ccc2sc([C@@H]3O[C@H](CO)[C@H](O)[C@H](O)[C@H]3O)nc2c1,1,-2%,2%,4,10%,4%
CC1(Oc2cccc(C#N)c2)CCN(Cc2csc3ccccc23)C1 (configuration not stated),-25,-9%,8%,-81*,?,4%
COC(=O)C1(Cc2cc(-c3cccc(Br)c3)no2)CCN(C(=O)OC(C)(C)C)CC1,5,1%,-13%,-22,10µM*,11%
COC(OC)C1(CCc2ccccc2)NC(=O)NC1=O (configuration not stated),0,nt,2%,-20,1%,0%
N#Cc1nc(-c2cccc(Cl)c2)oc1NCc1cccnc1,0,2.2µM*,-15%,-15,1%,26%
COc1cc(NC(=O)C(NC(=O)C2CCC(C)CC2)C(C)C)cc(OC)c1OC (configuration not stated),7,2%,-2%,nt,4%,nt
COc1ccc(CNC(=O)C2CCN(c3nnc(-n4c(C)ccc4C)s3)CC2)c(OC)c1,1,-1%,-2%,nt,8%,nt
CCCCCn1c(=O)[nH]c2cc(C(=O)NCCCN3CCCCC3)ccc2c1=O,-1,28µM*,14%,-9,?,-4%
NS(=O)(=O)c1cccc(NC(=O)c2cc(-c3cccs3)nc3ccccc23)c1,1,4%,-14%,32,?,-7%
CCCCN1C(=O)C(O)(c2ccccc2)c2cc(Br)ccc21 (configuration not stated),-1,0%,-5%,-4,13µM*,15%
